The conditions of assay [1]: Ebola virus entry assay, green channel fluorescence.
For assay [2] the following is noted: Ebola virus entry assay, blue channel (ratio component).
For assay [3] the following is noted: Ebola virus entry assay, reporter ratio channel; AC50: Channel type: primary unless noted; outcome: Channel type: primary unless noted.
The conditions of assay [4]: Ebola virus entry reporter assay, green channel fluorescence.
For assay [5] the following is noted: Ebola virus entry cell assay, ratio channel.
Assay [6] can be described thus: High-throughput drug toxicity screening in the BPDCN cell line Gen2.2 (AID 1224824).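 Further: cells exposed to compounds for 48 h before reading; 100% = DMSO and 0% = bortezomib.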 Conditions: Gen2.2 BPDCN cells; at 45.8 µM (top of the series) unless noted. The essentials: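 Readout is ATP luminescence from Gen2.2 cells after two days of drug exposure in serum-containing medium at 37 °C. Values express percent activity, with vehicle defining full signal and 9.2 uM bortezomib defining zero.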

The nature of assay [7]: Immunotoxin (HA22) sensitization/mitigation study. Vehicle arm (PBS) (AID 1159510). Further: potency means the concentration at half of the fitted maximal effect. Conditions: cancer cells viability with PBS vehicle (HA22 study); series mostly up to 46.1 µM.
A short description of assay [8]: Immunotoxin (SS1P) sensitization/mitigation study. Vehicle arm (DMEM) (AID 1159513). Further: potency means the concentration at half of the fitted maximal effect. Conditions: cell viability with vehicle (DMEM); series mostly up to 46.1 µM.
The conditions of assay [9]: Ebola virus entry assay, blue channel fluorescence.

For some assays here: Entries with a potency or affinity are not part of this list. Activity calls are given as the source filed them.

The term AC50 denotes the midpoint of the concentration-response curve, whichever way the signal moves.

As for `CC(C)(C)NCC(O)c1cc(O)cc(O)c1` (stereo not drawn), the result in assay [1] and in assay [2] was inactive.
Consider `CCCc1ccc(OCC(=O)N2CCN(C(=O)COc3ccc(CCC)cc3OC)CC2)c(OC)c1`, for which the outcome in [1], in assay [3] and in assay [2] was inactive.
With `Cc1c(Nc2ncccc2C(=O)O)cccc1C(F)(F)F`, the outcome in assay [1], in assay [3] and in assay [2] was inactive.
Regarding `Cc1onc(-c2c(Cl)cccc2Cl)c1C(=O)Cl`, the outcome in assay [1], in assay [3] and in [2] was inactive.
With `O=C(CCBr)N1CCN(C(=O)CCBr)CC1`, the result in assay [1], in assay [3] and in assay [2] was inactive.
Turning to `CC(C)(N)Cc1ccccc1Cl`, the compound was called inactive in assay [1], in assay [3] and in assay [2].
Turning to `COc1ccccc1OCC1CNC(=O)O1` (stereo not drawn), the compound was called inactive in assay [1], in [3] and in assay [2].
Consider `COc1ccc2nc(SCc3ncc(C)c(OC)c3C)[nH]c2c1`, for which the call in assay [1], in [3] and in [2] was inactive.
Consider `CC(COc1ccccc1)NN` (stereo not drawn), for which the compound was classed as inactive in assay [1], in [3] and in assay [2].
In the case of `CC[C@H]1OC(=O)[C@H](C)[C@@H](O[C@H]2C[C@@](C)(OC)[C@@H](O)[C@H](C)O2)[C@H](C)[C@@H](O[C@@H]2O[C@H](C)C[C@H](N(C)C)[C@@H]2O)[C@](C)(O)C[C@@H](C)CN(C)[C@H](C)[C@@H](O)[C@]1(C)O`, the compound was classed as inactive in assay [1], in assay [2] and in assay [4]. Also, the outcome in [3] was “inactive [Channel type: confirmation]”. Moreover, the AC50 in [5] was 2.51 µM (active).
As to `CC(C)c1cccc(C(C)C)c1O`, the compound was classed as inactive in [1] and in assay [2]. The cell viability, % of control (lower = more cytotoxic) in assay [6] amounted to 123%.
`CN1CC[C@]23c4c5ccc(O)c4O[C@H]2[C@@H](O)CC[C@H]3[C@H]1C5`: the result in assay [1], in assay [3] and in assay [2] was inactive.
As to `CCCCCCCC/C=C/C(=O)O`, the result in assay [1], in [3] and in assay [2] was inactive.
Regarding `Oc1ccccc1-c1nnco1`, the compound was classed as inactive in assay [1], in [3] and in [2].
In the case of `COc1cc2c(Nc3ccc(Br)cc3F)ncnc2cc1OCC1CCN(C)CC1`, the outcome in [1], in assay [3] and in assay [2] was inactive. Besides, the Potency in assay [7] is 20.9 µM (active).
With `CCN(CC)C(C)CN1c2ccccc2Sc2ccccc21` (stereo not drawn), the call in assay [1], in assay [3] and in [2] was inactive.
`COc1cc(OC)nc(O[C@H](C(=O)O)C(OC)(c2ccccc2)c2ccccc2)n1`: the outcome in [1], in [3] and in assay [2] was inactive.
`CN1C(=O)CCS(=O)(=O)C1c1ccc(Cl)cc1` (stereo not drawn): the outcome in assay [1], in [3] and in assay [2] was inactive. For the same compound, the cell viability, % of control (lower = more cytotoxic) in [6] is 143%.
For `CCCCCCCCCCCCCCCCN`, the outcome in [1], in assay [3] and in assay [2] was inactive.
Take `CC(=O)N(c1onc(C)c1C)S(=O)(=O)c1ccc(N)cc1`: the call in assay [1], in assay [3] and in assay [2] was inactive.
In the case of `CCCCCCCCCCCCCCCCO`, the compound was classed as inactive in [1], in [3] and in [2].
As for `Nc1cc(C(Cl)=C(Cl)Cl)c(S(N)(=O)=O)cc1S(N)(=O)=O`, the compound was classed as inactive in assay [1], in assay [3] and in assay [2].
For `CS(=O)(=O)c1ccc([C@@H](O)[C@@H](CO)NC(=O)C(Cl)Cl)cc1`, the outcome in assay [1], in [3] and in assay [2] was inactive.
For `CCN(CC)CCNC(=O)c1cc(S(C)(=O)=O)ccc1OC`, the compound was classed as inactive in [1], in [3] and in [2].
Consider `CCC(C)C(C)(COC(N)=O)COC(N)=O` (stereo not drawn), for which the compound was classed as inactive in assay [1], in assay [3] and in assay [2].
Regarding `C=CCc1ccc(O)c(OC)c1`, the result in [1], in [3] and in assay [2] was inactive.
Take `Cc1onc(-c2ccccc2)c1-c1ccc(S(N)(=O)=O)cc1`: the outcome in assay [1], in [3] and in [2] was inactive.
For the compound `CN=C(NC#N)Nc1ccc(C2=NNC(=O)CC2C)cc1` (stereo not drawn), the outcome in assay [1], in assay [3] and in assay [2] was inactive.
For the compound `CN1C(=O)COc2c(C(=O)NC3CN4CCC3CC4)cc(Cl)cc21` (stereo not drawn), the outcome in [1], in [3] and in assay [2] was inactive. Moreover, the cell viability, % of control (lower = more cytotoxic) in [6] worked out at 212%.
In the case of `CCCc1nn(C)c2c(=O)[nH]c(-c3cc(S(=O)(=O)N4CCN(C)CC4)ccc3OCC)nc12`, the outcome in assay [1], in [3] and in [2] was inactive. Also, the Potency result in [7] and in [8] was “inactive” in each case.
On to `CCCCNC(=O)NS(=O)(=O)c1ccc(N)cc1`, for which the result in assay [1], in [3] and in assay [2] was inactive.
Take `CC(C(=O)O)c1ccc2c(c1)CC(=O)c1ccccc1S2` (stereo not drawn): the call in assay [1], in assay [3] and in assay [2] was inactive.
Consider `N[C@@H](COP(=O)(O)O)C(=O)O`, for which the outcome in [1], in assay [3] and in assay [2] was inactive.
Turning to `COc1ccc(CCN(C)CCCN2CCc3cc(OC)c(OC)cc3CC2=O)cc1OC`, the result in assay [1], in assay [3] and in assay [2] was inactive.
With `CO[C@@]1(NC(=O)C2SC(=C(C(N)=O)C(=O)O)S2)C(=O)N2C(C(=O)O)=C(CSc3nnnn3C)CS[C@@H]21` (stereo partly drawn), the result in assay [9], in [4] and in [5] was inactive.
Turning to `CCCCC(=O)N(Cc1ccc(-c2ccccc2-c2nn[nH]n2)cc1)[C@@H](C(=O)O)C(C)C`, the compound was classed as inactive in assay [9], in assay [4] and in assay [5].
As to `CC(C)CN(C[C@@H](OP(=O)(O)O)[C@H](Cc1ccccc1)NC(=O)O[C@H]1CCOC1)S(=O)(=O)c1ccc(N)cc1`, the compound was classed as inactive in [9], in [4] and in assay [5].
As to `Cc1ccc(Nc2nccc(N(C)c3ccc4c(C)n(C)nc4c3)n2)cc1S(N)(=O)=O`, the outcome in [1] was inactive. Further, the Potency in assay [8] was 20.9 µM (active).
`CCC(=O)NCCC1CCc2ccc3c(c21)CCO3` (stereo not drawn): the result in [9], in assay [4] and in assay [5] was inactive.
Consider `CC(C)(O/N=C(\C(=O)N[C@@H]1C(=O)N2C(C(=O)[O-])=C(C[n+]3ccccc3)CS[C@H]12)c1csc(N)n1)C(=O)O`, for which the compound was classed as inactive in assay [9], in [4] and in assay [5].
Consider `C[C@]1(O)CC[C@H]2[C@@H]3CCC4=CC(=O)CC[C@]4(C)[C@@]3(F)[C@@H](O)C[C@@]21C`, for which the outcome in [9], in assay [4] and in [5] was inactive.

The values above are taken from PubChem BioAssay (NCATS).
